Data on one molecule can be found in ChEMBL document CHEMBL1961873, “Compounds: GSK PKIS; Assays: Nanosyn kinase panel” (2012).

The target of assay [1] is Sphingosine kinase 1 (Homo sapiens) (UniProt Q9NYA1). Particulars: at 1 µM.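 Further: mean SPHK1 inhibition value reported from the GSK PKIS kinase panel screen.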
Assay [2] concerns the target T1, Sphingosine kinase 2 (Homo sapiens) (UniProt Q9NRA0).
T1 sequence (whole entry): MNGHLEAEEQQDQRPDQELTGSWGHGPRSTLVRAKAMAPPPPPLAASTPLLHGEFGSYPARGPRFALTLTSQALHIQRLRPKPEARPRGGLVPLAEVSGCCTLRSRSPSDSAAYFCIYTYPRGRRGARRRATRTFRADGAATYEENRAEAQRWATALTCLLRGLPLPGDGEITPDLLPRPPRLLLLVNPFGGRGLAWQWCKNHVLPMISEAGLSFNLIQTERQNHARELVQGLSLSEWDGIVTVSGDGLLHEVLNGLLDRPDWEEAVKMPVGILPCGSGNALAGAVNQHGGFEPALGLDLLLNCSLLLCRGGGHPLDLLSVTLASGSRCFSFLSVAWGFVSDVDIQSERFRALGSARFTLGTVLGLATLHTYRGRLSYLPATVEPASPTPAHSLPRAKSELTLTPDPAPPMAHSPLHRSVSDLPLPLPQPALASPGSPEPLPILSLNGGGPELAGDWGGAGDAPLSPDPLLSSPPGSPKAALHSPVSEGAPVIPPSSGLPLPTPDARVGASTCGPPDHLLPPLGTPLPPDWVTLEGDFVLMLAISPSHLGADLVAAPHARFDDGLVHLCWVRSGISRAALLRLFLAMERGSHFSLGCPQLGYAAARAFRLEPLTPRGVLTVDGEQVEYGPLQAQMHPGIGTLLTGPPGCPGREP
Particulars: at 0.1 µM.

Assay [3] concerns the target T1, Sphingosine kinase 2 (Homo sapiens). Particulars: at 1 µM.
For assay [4], the target named is Casein kinase II subunit alpha (Homo sapiens) (UniProt P68400). To be noted: at 0.1 µM.
Chain of Casein kinase II subunit alpha (Homo sapiens) (P68400 whole entry, looked up): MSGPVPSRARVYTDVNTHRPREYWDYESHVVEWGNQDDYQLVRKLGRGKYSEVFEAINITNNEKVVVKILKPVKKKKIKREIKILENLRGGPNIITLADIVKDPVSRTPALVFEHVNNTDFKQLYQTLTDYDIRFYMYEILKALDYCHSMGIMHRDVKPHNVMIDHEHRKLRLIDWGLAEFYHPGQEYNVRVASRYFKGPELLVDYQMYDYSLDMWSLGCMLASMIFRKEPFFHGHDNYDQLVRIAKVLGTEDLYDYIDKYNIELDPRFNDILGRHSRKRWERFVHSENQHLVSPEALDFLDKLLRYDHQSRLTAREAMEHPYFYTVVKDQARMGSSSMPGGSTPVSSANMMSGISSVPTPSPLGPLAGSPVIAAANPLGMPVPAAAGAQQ
Assay [5] shares this target. To be noted: at 1 µM.
For assay [6], the target named is T2, Inhibitor of nuclear factor kappa-B kinase subunit alpha (Homo sapiens) (UniProt O15111).
T2 sequence (whole entry): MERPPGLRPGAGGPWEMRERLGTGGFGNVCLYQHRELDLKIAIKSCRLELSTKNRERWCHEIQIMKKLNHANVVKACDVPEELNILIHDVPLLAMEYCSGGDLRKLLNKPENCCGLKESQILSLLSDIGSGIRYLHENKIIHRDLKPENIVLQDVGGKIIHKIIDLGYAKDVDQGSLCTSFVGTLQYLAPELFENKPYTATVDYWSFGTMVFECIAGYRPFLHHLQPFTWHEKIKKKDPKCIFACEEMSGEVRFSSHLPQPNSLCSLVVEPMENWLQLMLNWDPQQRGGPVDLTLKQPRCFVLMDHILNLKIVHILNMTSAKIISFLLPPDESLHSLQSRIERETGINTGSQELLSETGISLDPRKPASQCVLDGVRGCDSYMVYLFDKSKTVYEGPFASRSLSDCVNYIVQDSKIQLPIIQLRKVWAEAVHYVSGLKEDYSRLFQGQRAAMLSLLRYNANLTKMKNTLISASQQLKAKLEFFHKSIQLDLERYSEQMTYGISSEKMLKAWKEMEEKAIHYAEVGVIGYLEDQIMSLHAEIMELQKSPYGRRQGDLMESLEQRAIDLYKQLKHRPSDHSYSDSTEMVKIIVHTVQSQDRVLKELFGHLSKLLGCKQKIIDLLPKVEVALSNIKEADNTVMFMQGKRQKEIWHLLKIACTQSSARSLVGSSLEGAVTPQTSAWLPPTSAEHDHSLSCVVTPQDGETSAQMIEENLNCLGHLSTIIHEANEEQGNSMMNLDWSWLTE
Particulars: at 0.1 µM.

Assay [7] deals with T2, Inhibitor of nuclear factor kappa-B kinase subunit alpha (Homo sapiens). Particulars: at 1 µM.
Assay [8] deals with T3, Inhibitor of nuclear factor kappa-B kinase subunit beta (Homo sapiens) (UniProt O14920).
T3 sequence (whole entry): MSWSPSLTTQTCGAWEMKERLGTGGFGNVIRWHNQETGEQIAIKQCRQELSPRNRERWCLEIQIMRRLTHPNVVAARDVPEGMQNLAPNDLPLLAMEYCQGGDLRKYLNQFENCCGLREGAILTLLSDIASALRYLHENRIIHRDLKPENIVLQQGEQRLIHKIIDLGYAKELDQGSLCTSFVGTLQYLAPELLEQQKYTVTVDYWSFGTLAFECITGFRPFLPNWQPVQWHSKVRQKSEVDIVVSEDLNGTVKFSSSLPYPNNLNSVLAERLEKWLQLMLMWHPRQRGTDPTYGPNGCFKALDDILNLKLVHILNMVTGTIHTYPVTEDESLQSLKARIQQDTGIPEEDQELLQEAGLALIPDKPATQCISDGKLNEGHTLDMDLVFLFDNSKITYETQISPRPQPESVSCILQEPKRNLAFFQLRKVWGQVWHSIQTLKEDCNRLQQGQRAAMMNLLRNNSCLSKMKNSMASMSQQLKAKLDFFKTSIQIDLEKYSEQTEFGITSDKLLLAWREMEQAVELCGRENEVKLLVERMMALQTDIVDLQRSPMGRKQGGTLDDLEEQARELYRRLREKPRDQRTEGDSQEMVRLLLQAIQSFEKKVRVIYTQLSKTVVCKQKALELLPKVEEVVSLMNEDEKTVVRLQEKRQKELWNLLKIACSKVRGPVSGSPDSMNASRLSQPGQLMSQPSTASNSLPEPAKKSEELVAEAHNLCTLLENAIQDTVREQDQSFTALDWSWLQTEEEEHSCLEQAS
Particulars: at 0.1 µM.

The target in assay [9] is T3, Inhibitor of nuclear factor kappa-B kinase subunit beta (Homo sapiens). Particulars: at 1 µM.
Assay [10] deals with T4, Inhibitor of nuclear factor kappa-B kinase subunit epsilon (Homo sapiens) (UniProt Q14164).
T4 sequence (whole entry): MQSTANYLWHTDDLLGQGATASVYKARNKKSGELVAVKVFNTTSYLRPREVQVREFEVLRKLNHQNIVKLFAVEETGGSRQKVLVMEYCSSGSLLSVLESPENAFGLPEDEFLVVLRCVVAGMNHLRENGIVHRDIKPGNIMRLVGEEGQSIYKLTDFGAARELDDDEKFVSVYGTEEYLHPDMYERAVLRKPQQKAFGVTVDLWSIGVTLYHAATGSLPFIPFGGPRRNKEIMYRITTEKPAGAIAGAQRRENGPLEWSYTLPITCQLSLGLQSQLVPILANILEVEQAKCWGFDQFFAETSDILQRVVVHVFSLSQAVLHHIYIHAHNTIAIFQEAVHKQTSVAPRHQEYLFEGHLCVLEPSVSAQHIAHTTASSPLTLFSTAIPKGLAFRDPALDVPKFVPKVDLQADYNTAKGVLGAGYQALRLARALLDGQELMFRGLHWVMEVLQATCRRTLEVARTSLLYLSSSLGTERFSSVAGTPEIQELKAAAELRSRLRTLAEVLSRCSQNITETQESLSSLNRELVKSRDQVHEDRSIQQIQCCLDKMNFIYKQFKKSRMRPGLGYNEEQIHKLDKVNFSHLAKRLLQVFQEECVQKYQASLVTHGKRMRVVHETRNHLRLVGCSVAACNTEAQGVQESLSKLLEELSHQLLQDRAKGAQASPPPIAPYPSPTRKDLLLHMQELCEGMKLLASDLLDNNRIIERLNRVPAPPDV
Particulars: at 0.1 µM.

The target in assay [11] is T4, Inhibitor of nuclear factor kappa-B kinase subunit epsilon (Homo sapiens). Particulars: at 1 µM.
Assay [12] has as its target T5, Serine/threonine-protein kinase Nek1 (Homo sapiens) (UniProt Q96PY6).
T5 sequence (whole entry): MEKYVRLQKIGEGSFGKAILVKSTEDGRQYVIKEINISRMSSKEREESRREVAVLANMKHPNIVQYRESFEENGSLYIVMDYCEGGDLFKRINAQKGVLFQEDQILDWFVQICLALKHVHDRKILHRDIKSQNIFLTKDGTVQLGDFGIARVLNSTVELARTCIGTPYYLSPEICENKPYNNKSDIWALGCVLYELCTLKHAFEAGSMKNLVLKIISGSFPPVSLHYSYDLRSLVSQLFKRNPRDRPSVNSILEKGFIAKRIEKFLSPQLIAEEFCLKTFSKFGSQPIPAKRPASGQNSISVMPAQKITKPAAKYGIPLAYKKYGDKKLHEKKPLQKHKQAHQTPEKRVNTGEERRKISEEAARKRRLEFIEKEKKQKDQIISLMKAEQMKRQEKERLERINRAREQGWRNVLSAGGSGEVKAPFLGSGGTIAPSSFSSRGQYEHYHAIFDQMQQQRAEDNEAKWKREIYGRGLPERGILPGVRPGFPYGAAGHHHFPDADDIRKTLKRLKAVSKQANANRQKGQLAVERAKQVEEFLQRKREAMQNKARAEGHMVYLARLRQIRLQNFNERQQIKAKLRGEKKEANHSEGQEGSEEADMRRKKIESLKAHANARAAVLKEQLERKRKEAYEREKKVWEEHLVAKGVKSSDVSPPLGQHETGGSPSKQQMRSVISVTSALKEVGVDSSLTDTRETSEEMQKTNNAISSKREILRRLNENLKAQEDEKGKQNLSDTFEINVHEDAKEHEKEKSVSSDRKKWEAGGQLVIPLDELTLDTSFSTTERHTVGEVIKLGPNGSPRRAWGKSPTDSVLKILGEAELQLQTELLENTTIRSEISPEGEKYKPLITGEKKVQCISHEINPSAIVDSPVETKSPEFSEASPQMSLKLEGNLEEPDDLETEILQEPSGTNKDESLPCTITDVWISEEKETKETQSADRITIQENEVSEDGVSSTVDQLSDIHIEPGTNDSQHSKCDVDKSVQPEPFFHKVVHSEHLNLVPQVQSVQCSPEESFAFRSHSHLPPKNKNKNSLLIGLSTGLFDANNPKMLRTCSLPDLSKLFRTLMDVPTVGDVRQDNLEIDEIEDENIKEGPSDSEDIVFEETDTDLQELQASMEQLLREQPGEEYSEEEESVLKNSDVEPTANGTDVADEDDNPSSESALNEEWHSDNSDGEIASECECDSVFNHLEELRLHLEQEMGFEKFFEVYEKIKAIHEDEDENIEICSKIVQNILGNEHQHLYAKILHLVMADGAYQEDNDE
Particulars: at 0.1 µM.

Assay [13] concerns the target T5, Serine/threonine-protein kinase Nek1 (Homo sapiens). To be noted: at 1 µM.
The target in assay [14] is T6, Serine/threonine-protein kinase Nek2 (Homo sapiens) (UniProt P51955).
T6 sequence (whole entry): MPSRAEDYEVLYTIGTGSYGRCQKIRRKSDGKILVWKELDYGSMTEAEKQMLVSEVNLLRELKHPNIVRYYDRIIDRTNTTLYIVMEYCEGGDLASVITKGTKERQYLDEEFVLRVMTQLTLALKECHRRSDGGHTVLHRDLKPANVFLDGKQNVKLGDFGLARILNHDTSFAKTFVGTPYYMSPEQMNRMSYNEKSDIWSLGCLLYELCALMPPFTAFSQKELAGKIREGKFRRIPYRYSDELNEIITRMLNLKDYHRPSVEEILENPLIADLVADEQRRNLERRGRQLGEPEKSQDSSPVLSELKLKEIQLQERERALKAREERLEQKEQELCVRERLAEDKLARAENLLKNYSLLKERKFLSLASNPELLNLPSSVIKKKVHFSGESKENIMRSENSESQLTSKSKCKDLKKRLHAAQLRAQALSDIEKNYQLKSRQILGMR
Particulars: at 0.1 µM.

The target in assay [15] is T6, Serine/threonine-protein kinase Nek2 (Homo sapiens). Particulars: at 1 µM.
Assay [16] has as its target Serine/threonine-protein kinase Nek6 (Homo sapiens) (UniProt Q9HC98). To be noted: at 0.1 µM.
For assay [17] the target is unchanged. To be noted: at 1 µM.
Assay [18] deals with Serine/threonine-protein kinase Nek7 (Homo sapiens) (UniProt Q8TDX7). To be noted: at 0.1 µM.
Chain of Serine/threonine-protein kinase Nek7 (Homo sapiens) (Q8TDX7 whole entry, looked up): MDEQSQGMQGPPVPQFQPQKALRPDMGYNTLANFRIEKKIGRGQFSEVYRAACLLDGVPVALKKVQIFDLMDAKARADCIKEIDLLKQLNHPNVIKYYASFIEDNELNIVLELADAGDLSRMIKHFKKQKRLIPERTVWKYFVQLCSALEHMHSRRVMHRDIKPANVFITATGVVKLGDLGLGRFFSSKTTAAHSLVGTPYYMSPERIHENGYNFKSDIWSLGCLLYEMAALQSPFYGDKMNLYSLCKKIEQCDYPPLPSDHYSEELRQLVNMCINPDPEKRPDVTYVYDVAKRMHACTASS
Assay [19] has the same target. To be noted: at 1 µM.
Assay [20] deals with T7, Serine/threonine-protein kinase Nek9 (Homo sapiens) (UniProt Q8TD19).
T7 sequence (whole entry): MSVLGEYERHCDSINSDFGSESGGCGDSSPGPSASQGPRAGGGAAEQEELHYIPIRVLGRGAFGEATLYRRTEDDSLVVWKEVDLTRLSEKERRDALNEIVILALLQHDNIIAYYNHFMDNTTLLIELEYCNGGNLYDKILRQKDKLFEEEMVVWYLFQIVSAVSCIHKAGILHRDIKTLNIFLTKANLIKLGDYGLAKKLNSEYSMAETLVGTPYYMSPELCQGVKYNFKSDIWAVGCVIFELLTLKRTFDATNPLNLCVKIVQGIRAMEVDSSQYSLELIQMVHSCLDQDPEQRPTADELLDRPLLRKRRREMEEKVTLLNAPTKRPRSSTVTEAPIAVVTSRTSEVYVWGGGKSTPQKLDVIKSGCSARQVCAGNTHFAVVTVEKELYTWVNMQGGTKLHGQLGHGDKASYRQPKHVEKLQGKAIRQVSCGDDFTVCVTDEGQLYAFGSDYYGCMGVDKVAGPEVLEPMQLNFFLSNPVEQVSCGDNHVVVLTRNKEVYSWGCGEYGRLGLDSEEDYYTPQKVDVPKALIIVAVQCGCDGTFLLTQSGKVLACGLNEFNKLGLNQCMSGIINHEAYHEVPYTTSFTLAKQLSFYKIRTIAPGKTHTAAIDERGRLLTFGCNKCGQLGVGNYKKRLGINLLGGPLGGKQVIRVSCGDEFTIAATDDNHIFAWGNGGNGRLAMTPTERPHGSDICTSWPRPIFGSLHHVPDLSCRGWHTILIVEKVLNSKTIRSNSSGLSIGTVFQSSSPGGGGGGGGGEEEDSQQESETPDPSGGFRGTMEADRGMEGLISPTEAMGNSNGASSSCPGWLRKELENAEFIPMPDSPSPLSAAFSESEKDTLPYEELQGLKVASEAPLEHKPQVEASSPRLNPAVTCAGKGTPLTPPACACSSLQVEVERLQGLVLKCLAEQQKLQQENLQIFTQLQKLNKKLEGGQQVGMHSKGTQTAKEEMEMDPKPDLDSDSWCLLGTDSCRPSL
Particulars: at 0.1 µM.

Chain of Serine/threonine-protein kinase Nek6 (Homo sapiens) (Q9HC98 whole entry): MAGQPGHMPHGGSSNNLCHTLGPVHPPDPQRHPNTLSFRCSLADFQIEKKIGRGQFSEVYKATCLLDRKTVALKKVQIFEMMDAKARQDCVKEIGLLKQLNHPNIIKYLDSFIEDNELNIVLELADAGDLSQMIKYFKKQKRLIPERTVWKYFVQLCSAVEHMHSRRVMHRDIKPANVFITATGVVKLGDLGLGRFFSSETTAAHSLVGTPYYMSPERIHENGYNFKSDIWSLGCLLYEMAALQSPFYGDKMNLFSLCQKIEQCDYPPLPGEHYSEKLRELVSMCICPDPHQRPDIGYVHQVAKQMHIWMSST
Chain of Sphingosine kinase 1 (Homo sapiens) (Q9NYA1 whole entry): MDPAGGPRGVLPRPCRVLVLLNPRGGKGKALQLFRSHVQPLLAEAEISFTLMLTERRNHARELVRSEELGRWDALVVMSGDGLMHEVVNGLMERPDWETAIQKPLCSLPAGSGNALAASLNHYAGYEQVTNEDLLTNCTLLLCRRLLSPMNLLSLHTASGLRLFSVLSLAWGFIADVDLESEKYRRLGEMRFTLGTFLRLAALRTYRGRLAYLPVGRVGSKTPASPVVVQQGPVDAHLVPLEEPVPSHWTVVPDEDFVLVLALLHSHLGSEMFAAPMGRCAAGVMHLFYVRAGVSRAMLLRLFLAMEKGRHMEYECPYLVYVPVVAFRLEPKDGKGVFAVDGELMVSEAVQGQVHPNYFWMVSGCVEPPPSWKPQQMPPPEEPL

Usually inhibition stands for the drop in the measured response relative to a control, in per cent. Regarding `COc1cccc(-n2ncc3c(N/N=C/c4ccc(C(=O)NCCN(C)C)cc4)ncnc32)c1`, the inhibition in [1] is 0.56%; in assay [2] it was 0.23%; in assay [3] it was 1.39%; in assay [4] it was 31%; in [5], 62.2%; in [6], 1.29%. In addition, the inhibition is 4.43% in assay [7]; 1.09% in assay [8]; 0.86% in assay [9]; -1.79% in [10]; -5.84% in assay [11]; 2.06% in [12]. Besides, the inhibition in assay [13] was 7.24%; in assay [14], 0.16%; in assay [15] it was 1.98%; in [16], 1.11%; in [17], 0.35%; in assay [18], 3.99%. Also, the inhibition in assay [19] is -1.23%; in [20], 5.54%.
